Test results reported in PubChem BioAssay (NCI).
The panel holds about 79,000 compounds, 15% with a hit somewhere; the sample as a whole holds those more often. A number with no mark means an inactive call. Calls of active or inactive are those of the source. No stated cut-off is given here; in the data, active means growth inhibition above about 70%; inactive means the rest.

Assays:
[1] = NCI Yeast Anticancer Drug Screen. Data for the rad50 strain (AID 155);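 further: 0% = growth of vehicle-only cultures of the same strain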; settings: S. cerevisiae rad50 strain growth inhibition, active compounds read high
In short: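 Relative growth inhibition (compound vs vehicle) was measured in yeast with a defined repair-gene alteration.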

[2] = NCI Yeast Anticancer Drug Screen. Data for the mec2-1 strain (AID 157); settings: S. cerevisiae mec2-1 strain, active compounds read high
In short: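 Using mec2-1 yeast: add compound, measure growth, express inhibition versus vehicle-treated cultures.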

[3] = NCI Yeast Anticancer Drug Screen. Data for the sgs1 mgt1 strain (AID 161);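 further: 0% = growth of cultures given vehicle only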; settings: S. cerevisiae sgs1 mgt1 strain, active compounds read high
In short: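 Compounds are added to genetically altered yeast, and growth is compared with cultures given vehicle alone to give percent inhibition.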

[4] = NCI Yeast Anticancer Drug Screen. Data for the cln2 rad14 strain (AID 165);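 further: 0% = growth equal to vehicle treated cultures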; settings: S. cerevisiae cln2 rad14 strain, active compounds read high
In short: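 Yeast strain cln2 rad14, bearing defects in cell cycle control and DNA repair, serves as the test system; values reflect growth inhibition compared with vehicle.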

[5] = NCI Yeast Anticancer Drug Screen. Data for the bub3 strain (AID 167); settings: S. cerevisiae bub3 mutant strain, active compounds read high
In short: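 Screening used yeast with an engineered genetic alteration affecting cell cycle control. Compound-exposed cultures were compared with vehicle cultures, and reduced growth was taken as inhibition.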

[6] = NCI Yeast Anticancer Drug Screen. Data for the mlh1 rad18 strain (AID 175); settings: S. cerevisiae mlh1 rad18 strain growth inhibition, active compounds read high
In short: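 Steps: expose repair-defective yeast to compound; measure growth; express inhibition against vehicle-treated controls.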

[7] = at 5.0 µM (retest, dose inferred, filed as 0.5)
[8] = at 50.0 µM (retest, dose inferred, filed as 5.0)

| SMILES | growth inhibition [1, 7] | growth inhibition [1, 8] | growth inhibition ([1]; at 50.0 µM) | growth inhibition [2, 7] | growth inhibition [2, 8] | growth inhibition ([2]; at 50.0 µM) | growth inhibition [3, 7] | growth inhibition [3, 8] | growth inhibition ([3]; at 50.0 µM) | growth inhibition [4, 7] | growth inhibition [4, 8] | growth inhibition ([4]; at 50.0 µM) | growth inhibition [5, 7] | growth inhibition [5, 8] | growth inhibition ([5]; at 50.0 µM) | growth inhibition [6, 7] | growth inhibition [6, 8] | growth inhibition ([6]; at 50.0 µM) |
| --- | --- | --- | --- | --- | --- | --- | --- | --- | --- | --- | --- | --- | --- | --- | --- | --- | --- | --- |
| CCCCCCCCCCCCCCCC1C(N)C(=O)N(C)N1C (configuration not stated) | -33% | 96% (active) | 89.7% (active) | -25% | 97% (active) | 91.2% (active) | -19% | 95% (active) | 91.7% (active) | -30% | 94% (active) | 88% (active) | -51% | 95% (active) | 89.5% (active) | -43% | 95% (active) | 90.4% (active) |
| O=C1c2ccccc2C(=O)c2sc(Nc3ccc(Cl)c(Cl)c3)nc21 | 89% (active) | 98% (active) | 90% (active) | 86% (active) | 98% (active) | 92.8% (active) | 99% (active) | 98% (active) | 93.2% (active) | 68% | 98% (active) | 88% (active) | 99% (active) | 97% (active) | 91.2% (active) | 91% (active) | 97% (active) | 91.3% (active) |
| CC[n+]1ccc(Nc2ccc(NC(=O)c3ccc(C(=O)Nc4ccc(Nc5cc[n+](CC)c(N)n5)cc4)cc3)cc2)nc1N | 24% | 98% (active) | 98.2% (active) | 30% | 99% (active) | 98.9% (active) | 26% | 99% (active) | 99% (active) | -3% | 98% (active) | 97.3% (active) | 28% | 96% (active) | 98% (active) | 50% | 99% (active) | 98.3% (active) |
| [O-]c1c2cc(-[n+]3c(-c4ccccc4)cc(-c4ccccc4)cc3-c3ccccc3)cc1CO[C@@H](c1ccccc1)[C@H](c1ccccc1)OCc1cccc(n1)CO[C@@H](c1ccccc1)[C@H](c1ccccc1)OC2 | 98% (active) | 96% (active) | 87.2% (active) | 98% (active) | 98% (active) | 90.8% (active) | 100% (active) | 98% (active) | 90.5% (active) | 97% (active) | 98% (active) | 90.2% (active) | 99% (active) | 99% (active) | 89.3% (active) | 98% (active) | 97% (active) | 86.7% (active) |
| C=C(C)C1(C(=O)OCC(Cl)(Cl)Cl)NC(=O)C(NC(=O)COc2ccccc2)=CO1 (configuration not stated) | 26% | 66% | 94.8% (active) | 4% | 68% | 86.8% (active) | 8% | 56% | 94.5% (active) | 6% | 31% | 61.1% | 3% | 44% | 85% (active) | 3% | 51% | 93% (active) |
| COC(=O)C1=C(C)NC(C)=C(C(=O)OC)C1c1ccc(/[N+]([O-])=C/c2ccccc2)cc1 | 4% | 43% | 85% (active) | 5% | 34% | 70.8% (active) | 13% | 25% | 96.4% (active) | -1% | 40% | 60.2% | 17% | 74% (active) | 78.8% (active) | -7% | 67% | 93.2% (active) |
| CCCCCCCCCCCC(N)c1ccccc1 (configuration not stated) | 99% (active) | 99% (active) | 99.5% (active) | 99% (active) | 99% (active) | 99.5% (active) | 99% (active) | 99% (active) | 99.2% (active) | 99% (active) | 99% (active) | 99.1% (active) | 99% (active) | 99% (active) | 99.2% (active) | 99% (active) | 99% (active) | 99.5% (active) |
| Cc1nc(C)c(C(=O)NNC(=O)C[N+](C)(C)C)cc1C(=O)NNC(=O)C[N+](C)(C)C | 66% | 8% | -23.2% | 18% | 7% | -8.4% | -36% | -29% | 5.8% | -2% | -4% | 7.2% | -20% | 8% | -15.2% | 17% | 14% | -25.4% |
| CCOC(=O)Cc1csc2[n+]1C(=O)/C(=C\c1cccc(Cl)c1Cl)S2 | 11% | 20% | 69.4% | 0% | 28% | 60% | 1% | 52% | 83.4% (active) | -11% | 32% | 31.8% | -32% | 52% | 75.8% (active) | 14% | 29% | 72.5% (active) |
| CC1CCN(CCCOC(=O)c2ccccc2)CC1 | 25% | 40% | 58.9% | 13% | 56% | 30.5% | 35% | 66% | 62.1% | 25% | 54% | 77% (active) | 31% | 64% | 63.2% | 52% | 74% (active) | 55% |
| COc1cc(C)cc2c(-c3c(O)cc(O)c4c3C[C@H](C)N[C@H]4C)cc(-c3cc(-c4c(O)cc(O)c5c4C[C@H](C)N[C@H]5C)c4cc(C)cc(OC)c4c3O)c(O)c12 | -6% | 27% | -28.4% | -10% | -12% | -27.8% | -14% | -7% | 18.7% | 0% | 1% | 87% (active) | 0% | -23% | -48.5% | -18% | 27% | 2.7% |
| O=C1OC(C2OC(=O)C(=O)C2C(=O)c2ccc(Cl)cc2)C(C(=O)c2ccc(Cl)cc2)C1=O (configuration not stated) | -3% | 63% | 82.9% (active) | -3% | 37% | 11.8% | 1% | 64% | 30.5% | -4% | 31% | 29.6% | 9% | 43% | 43% | -5% | 85% (active) | 76.7% (active) |
| O=c1[nH]c(Cc2ccccc2)nc2c1sc1nc3ccccc3n12 | 36% | 86% (active) | 25.2% | 9% | 56% | -1.95% | 19% | 92% (active) | -34.2% | 28% | 81% (active) | -2.85% | 8% | 89% (active) | -33.4% | 18% | 83% (active) | -7.45% |
| S=C(NC/C(Br)=C/Br)Nc1cccc2ccccc12 | -30% | 99% (active) | 86% (active) | -18% | 99% (active) | 89.8% (active) | -21% | 99% (active) | 85.6% (active) | -5% | 99% (active) | 88.8% (active) | -25% | 99% (active) | 90.7% (active) | -13% | 99% (active) | 81.3% (active) |
| CCCCn1c(C)nc2cc(C(F)(F)F)cc(N)c21 | 0% | 41% | 78.6% (active) | -4% | 35% | 48.3% | 0% | 31% | 93.6% (active) | -5% | 8% | 6.6% | -8% | 10% | 31.9% | -11% | 65% | 43.5% |
| CCN(CC)CCOc1cccc2c1C(=O)c1c(O)cccc1C2=O | 12% | 72% (active) | 59.4% | -21% | 70% (active) | 39.3% | 4% | 54% | 71.2% (active) | 5% | 38% | 74.3% (active) | 8% | 47% | 35.9% | -1% | 79% (active) | 62.4% |
| CCO/N=C1\CCCCC1SS(=O)(=O)O (configuration not stated) | -5% | 11% | 40.5% | 7% | 17% | -14.1% | -6% | 20% | 31.8% | 0% | 7% | 15.2% | 5% | 22% | 8.2% | -1% | 4% | 31.9% |
| CCCNC(=O)N(CC(C)(C)C)S(=O)(=O)c1ccc(Cl)cc1 | -4% | -10% | 71.1% (active) | -2% | -10% | 93.1% (active) | -2% | 0% | 68.3% | -4% | -17% | 86.8% (active) | 7% | 27% | 99.5% (active) | -5% | -97% | 36.2% |
| CC(C)NC(=O)OCCN=C1c2ccccc2CCc2ccccc21 | -17% | 95% (active) | 76.4% (active) | -32% | 96% (active) | 78.8% (active) | -46% | 89% (active) | 77.5% (active) | -26% | 60% | 61.5% | -62% | 97% (active) | 81.5% (active) | -11% | 95% (active) | 68.8% |
